Screening data (PubChem BioAssay)
An excerpt weighted towards active compounds, which were near 13% of everything screened.
CHOP inh: blocks CHOP induction under ER stress; inhibition, % at 10 µM; 220,000 tested, 3.8% active; CHO-K1 CHOP-promoter luciferase, tunicamycin-induced, 15-18 h; AID 2732;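 active means compounds that reduced the stress-induced luciferase reporter signal by more than about 70% of percent inhibition, limit read from the data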
WT yeast gro inh: growth inhibition of WT yeast, mitochondrial fusion screen. mitochondrial fusion phenotypic screen, WT strain. inhibition, % at 10 µM. 190,000 tested, 2.1% active. AID 1362; in the data active means inhibition above about 58%; tested in S. cerevisiae
RAM network inh: inhibitors of the yeast RAM network; 190,000 tested, 1.8% active; inhibition, % at 50 µM; S. cerevisiae dse1pr::URA3 reporter, 5-FOA growth OD615, 2 d; analog-sensitive cbk1-as2 kinase mutant strain;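 active means inhibition above a set limit, 3 SD over mean compound inhibition, cut at about 8.4% in these data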;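 further: inhibition rescues growth on 5-FOA so higher OD means more RAM inhibition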
Lmaj promast: Leishmania major promastigote growth inhibition | 200,000 tested, 9% active | Leishmania major promastigotes, resazurin fluorescence viability | AID 1063 | inhibition, % at 10 µM; in the data active means inhibition above about 50%;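 further: promastigotes grown with compound for 44 hours at 28 °C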
Each line names hits and unclear results; the compound was inactive in the other large screens.

CCOc1ccc2nc(SCC(=O)N3CCCc4ccccc43)sc2c1	RAM network inh 10.0
CCOC(=O)c1c(-c2ccc(C)o2)csc1NC(=O)CN(C)CC(=O)Nc1ccc(C)cc1	CHOP inh 89
O=S(=O)(Nc1nc2ccccc2nc1-[n+]1ccccc1)c1ccc(Cl)cc1	Lmaj promast 56
COc1ccc(C)cc1S(=O)(=O)Nc1ccc(F)cc1	WT yeast gro inh 62.4
CC1OC(O[C@H]2CC[C@]3(C)C4C=C[C@]56OC[C@@]7(CC[C@@H](C)[C@H](C)C75)[C@H](O)C[C@@]6(C)[C@]4(C)CC[C@H]3C2(C)C)C(OC2OC(CO)C(O)C(O)C2OC2OCC(O)C(O)C2O)C(O)C1O (some centres not stated)	CHOP inh 100 (no result: WT yeast gro inh, RAM network inh, Lmaj promast)
NNc1nc2c(-c3ccc(F)cc3)nnn2c2ccccc12	Lmaj promast 97
CCOC(=O)c1c(Cc2cccc(Cl)c2)c[nH]c1C	none
CC(=O)C(Cc1cccc(F)c1)(Cc1cccc(F)c1)C(C)=O	none
Cn1c2ccccc2c(=O)c2c(=O)n(Cc3ccco3)c(-c3ccc(C(C)(C)C)cc3)nc21	CHOP inh 89 (no result: WT yeast gro inh, RAM network inh, Lmaj promast)
CCOC(=O)CNC(=O)CN1CCCN(S(=O)(=O)c2ccc(Br)s2)CC1	none
Cc1ccc(NC(=O)C2CC(=O)Nc3nncn32)cc1 (configuration not stated)	none
Cc1ccc(C2C(C#N)=C(N)N(c3cccnc3)C3=C2C(=O)CCC3)c(C)c1 (configuration not stated)	none
O=c1cc2c(nn1Cc1cccc(Cl)c1)-c1ccccc1CC2	CHOP inh 95.1, WT yeast gro inh 80.5
O=C(Nc1ccc([N+](=O)[O-])cn1)c1cc(-c2cccc(Cl)c2)nc2ccccc12	none
Cc1cc(C(=O)NNC(=O)c2nn(C)c(=O)c3ccccc23)c(C)o1	Lmaj promast 65
CCCCNC(=S)Nc1ccc(Cl)cc1	none
CCN(CCCNC(=O)CC(C(=O)N1CCc2ccccc21)n1ccnc1)c1cccc(C)c1 (configuration not stated)	Lmaj promast 99.8
CN(C)S(=O)(=O)c1ccc(NC(=O)C2CC3C=CC2C3)cc1 (configuration not stated)	none
CN(Cc1ccccc1)C(=O)CCSc1nc(-c2ccc3c(c2)OCO3)cc(C(F)(F)F)n1	RAM network inh 9.9
CNc1nc(SCc2ccc(C)cc2)nc2c1CCCC2	WT yeast gro inh 67, Lmaj promast 100
CCOC(=O)N1CCN(c2nc(-c3ccc(F)cc3)cs2)CC1	CHOP inh 78
O=C(CSc1nc2ncc(Br)cc2[nH]1)c1cccc([N+](=O)[O-])c1	Lmaj promast 54
CS(=O)(=O)c1ccc2nc(NC(=O)Nc3cccc(Cl)c3)sc2c1	CHOP inh 92
Cn1c(=NC(=O)c2ccc(S(=O)(=O)N3CCCc4ccccc43)cc2)sc2cc(S(C)(=O)=O)ccc21	RAM network inh 10, Lmaj promast 99
Clc1cccc(OCCN2CCN(CCOc3cccc(Cl)c3)CC2)c1	Lmaj promast 99
COCc1cc(C)nc2sc(C(=O)NCCO)c(-n3cccc3)c12	none
CO/N=C/C(=N\Nc1ccc(OC)cc1)C(=O)c1ccc(F)cc1	RAM network inh 9.2
CCc1cc2cc3c(cc2nc1SCC(=O)N1CCN(C(=O)c2ccco2)CC1)OCO3	Lmaj promast 83.6
CCSc1nc(N2CCOCC2)c2c(c1C#N)CCCC2	none
CCCNC(=O)Cn1sc2nc(C)cc(C)c2c1=O	none (no result: WT yeast gro inh, RAM network inh, Lmaj promast)
COc1ccccc1NC(=O)Cn1c(=O)oc2ccccc21	none
O=[N+]([O-])c1cccc(/C=N/Nc2nc(NCc3ccccc3)nc(N3CCOCC3)n2)c1O	Lmaj promast 99
C=CCNCCOc1ccc(C(C)(C)c2ccccc2)cc1	Lmaj promast 98
Cc1ccc(S(=O)(=O)Oc2ccccc2/C=N/N=C(N)N)cc1	Lmaj promast 74
CCCCN1/C(=C/c2ccc3ccccc3[n+]2CC)Sc2ccccc21	CHOP inh 84, Lmaj promast 100
COc1cc(C2CC(=O)N(CC(=O)NCC3CCCO3)c3ccccc3S2)cc(OC)c1OC (configuration not stated)	none
CN1CCN(C(=S)SCC(=O)Nc2nc(-c3ccccc3)c(-c3ccccc3)o2)CC1	none
CCOc1cc(C)c(C(C)C)cc1S(=O)(=O)n1cnc(C)c1	none
CCc1nnc(NC(=O)CSc2nc(-c3ccccc3)c(-c3ccccc3)o2)s1	CHOP inh 84
COc1ccc(-n2c(CNC(=O)COc3ccc(Cl)cc3Cl)n[nH]c2=S)cc1	none
COc1ccc(CNC(=O)CN(Cc2ccc(Cl)cc2)S(=O)(=O)c2ccccc2)cc1	RAM network inh 8.6
COc1ccccc1NC(=O)Cn1cncc1-c1ccc([N+](=O)[O-])cc1	none
O=C(Nc1ccc(F)c(Cl)c1)Nc1ccc(Cl)cn1	CHOP inh 81
COc1ccc(C2=NN(C(=O)CSc3ncccn3)C(c3cccc(OC)c3OC)C2)cc1 (configuration not stated)	Lmaj promast 78.6
Cc1cccc(C(=O)NNC(=O)c2ccc(-c3ccccc3)cc2)c1	none
O=[N+]([O-])c1ccc(OCc2nnc(-c3ccccc3)o2)cc1	none
CN(c1ccc(F)cc1)S(=O)(=O)c1ccc(Cl)c(C(=O)Nc2ccc3c(c2)CCC3)c1	none
Cc1ccc(-c2nnc(N3CCC(C)CC3)c3ccccc23)cc1	CHOP inh 84
NC(=O)NC(Cc1ccccc1)c1ccccc1 (configuration not stated)	none
Cc1cc(C)n(-c2nc3ccccc3c(=O)n2OCC(=O)N(C)C)n1	none
CC(=O)NC(=S)Nc1cccc(S(=O)(=O)NC2=NCCC2)c1	none
COc1cc2c(cc1OC)C(COc1ccccc1OC)N(C(=O)C(C)C)CC2 (configuration not stated)	none
O=C(CC(C(=O)N1CCc2ccccc21)n1ccnc1)NCC1CCCO1 (configuration not stated)	none
FC(F)(F)c1cnc2c(-c3ccccc3)n[nH]c2c1	none
CC1CN(CCC(=O)Nc2ccc3c(c2)CCC3)CC(C)O1 (configuration not stated)	Lmaj promast 86
O=C(NNC(=S)Nc1cccc(C(F)(F)F)c1)c1ccccc1Cl	none
CC(C)=NNC(=O)C1=NNC(=O)C1	none (no result: WT yeast gro inh, RAM network inh, Lmaj promast)
Clc1ccc2nncn2n1	none
Cc1ccccc1SCCNC(=O)c1ccccc1Br	none
O=C(C1CCCO1)N1CCN(C(=S)Nc2ccc(F)cc2)CC1 (configuration not stated)	Lmaj promast 56.5
CCOC(=O)N1CCC(NC(=O)c2ccc(N3CCC4(CC3)OCCO4)c([N+](=O)[O-])c2)CC1	none
OC(CNCc1ccc(Cl)cc1)(c1ccccc1)c1ccc(F)cc1 (configuration not stated)	CHOP inh 75, WT yeast gro inh 71
NS(=O)(=O)c1ccc(NC(=O)COC(=O)CCC2CCCCC2)cc1	none
COc1cccc(/C=N/n2c(N)nc3ccccc32)c1OC	Lmaj promast 59
O=c1[nH]c(CN2CCN(S(=O)(=O)c3cccs3)CC2)nc2c(Br)cc(Br)cc12	none
CC(C)CCOc1ccc(Cl)cc1CN1CCOCC1	CHOP inh 82.9, Lmaj promast 89.4
Cc1cc(C)nc(NS(=O)(=O)c2ccc(NC(=O)c3ccc4c(c3)OCCO4)cc2)n1	none
Cc1cc(Cl)c(S(=O)(=O)Nc2ccc3c(c2)OCCO3)cc1OCC(=O)NC1CCCCC1	Lmaj promast 99.1
Cc1cc(Br)ccc1OCCCCNCCO	Lmaj promast 86
CN(C)CC1CCCCC1OC(=O)c1ccc(Cl)cc1 (configuration not stated)	Lmaj promast 57.2
CCCN1CCC(=NNc2ccc(S(=O)(=O)N3CCOCC3)cc2[N+](=O)[O-])CC1	Lmaj promast 100
